High-throughput results (PubChem BioAssay)
An excerpt weighted towards active compounds, which were near 0.93% of everything screened.
MEP2-GFP yeast: modulators of MEP2-GFP levels in yeast, primary screen, S. cerevisiae, multiplex flow cytometry, MLPCN library; S. cerevisiae MEP2-GFP strain, 3 h; 100% = DMSO control level; GFP response vs DMSO, % at 10 µM; 0.51% of 330,000 active;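 active means GFP response versus DMSO above a set limit, roughly screen mean plus 3 SD, cut at about 180% in these data; inconclusive means fewer than 70 cells counted for a yeast strain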;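 further: median GFP fluorescence of the barcode-gated MEP2-GFP cells per well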
RPL19A TOR yeast: RPL19A-GFP expression modulators in yeast, primary screen, cell-based, S. cerevisiae, multiplex flow cytometry, MLPCN | S. cerevisiae RPL19A-GFP strain, 3 h; hits give low values | percent response vs DMSO, % at 10 µM | 0.3% of 330,000 active;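 active means percent response vs DMSO below 50%; inconclusive means fewer than 70 events counted for the yeast strain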;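 further: median channel GFP fluorescence of the barcoded RPL19A-GFP strain; ratio of sample median GFP to plate DMSO average so 100% = DMSO; lower means less RPL19A-GFP as with rapamycin TOR inhibition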
CIT2 TOR yeast: modulators of CIT2-GFP expression in yeast, primary screen, S. cerevisiae, GFP fusion, multiplex flow cytometry, MLPCN library; 0.065% of 320,000 active; AID 2029, 2009; GFP response vs DMSO, % at 10 µM; S. cerevisiae CIT2-GFP strain, 3 h; 100 means same as DMSO wells;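 active means GFP response relative to DMSO above a set limit, near the screen mean plus 3 SD, cut at about 150% in these data; inconclusive means Fewer than 70 cells measured for a yeast strain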;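 further: ratio of well median GFP fluorescence to mean of DMSO wells on the plate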
LAP4-GFP MLPCN: modulators of LAP4-GFP expression in yeast, primary screen, S. cerevisiae, multiplex flow cytometry, MLPCN library; 3 h; median GFP as percent of DMSO wells; 0.34% of 320,000 active; AID 2023, 2009; GFP response vs DMSO, % at 10 µM;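 active means GFP response vs DMSO above a set limit, about the screen mean plus 3 SD, cut at about 150% in these data; inconclusive means under 70 cell events counted for the yeast strain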
AGP1 TOR yeast: modulators of AGP1-GFP expression in yeast TOR pathway, primary screen, cell-based, multiplex flow cytometry, S. cerevisiae, MLPCN library; AID 2066, 2009; 3 h; GFP as percent of DMSO wells; 0.02% of 320,000 active; GFP response vs DMSO, % at 10 µM;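 active means GFP response relative to DMSO above a set limit, near screen average plus 3 SD, cut at about 150% in these data; inconclusive means fewer than 70 cells counted for the yeast strain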;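 further: median GFP channel fluorescence of the gated AGP1 strain per well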
LAP4-GFP pick2: LAP4-GFP expression modulators in yeast, confirmation, cell-based, second cherry pick, flow cytometry. shares compounds with LAP4-GFP MLPCN. S. cerevisiae LAP4-GFP strain, 3 h. GFP response vs DMSO, % at 10 µM. 20% of 590 active. AID 2621, 2010;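 active means GFP signal as percent of the solvent control above about 150%, meaning raised reporter expression, limit read from the data; inconclusive means fewer than 70 cells counted in the well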;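 further: ratio of well median GFP fluorescence to plate DMSO mean so 100% = DMSO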
MEP2-GFP pick2: modulators of MEP2-GFP levels in yeast, confirmation, S. cerevisiae, flow cytometry GFP, second cherry picks; shares compounds with LAP4-GFP MLPCN; S. cerevisiae MEP2-GFP strain, 3 h; GFP response vs DMSO, % at 10 µM; 10% of 590 active;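 active means GFP signal above 150% of the solvent control wells, that is a rise of more than half; inconclusive means fewer than 70 yeast cells counted in the well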;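 further: median channel GFP fluorescence of all gated yeast cells per well; ratio of median GFP to plate DMSO average so 100% = DMSO level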
RPL19A GFP CP2: RPL19A-GFP modulators in TOR pathway yeast, confirmation, cell-based, S. cerevisiae, flow cytometry, second cherry pick | AID 2623, 2010 | shares compounds with LAP4-GFP MLPCN | GFP response vs DMSO, % at 10 µM | S. cerevisiae RPL19A-GFP strain, 3 h; hits give low values; 100% means same as DMSO wells | 3% of 590 active;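 active means under 65% GFP response relative to DMSO; inconclusive means yeast strain with under 70 measured events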;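 further: median GFP channel fluorescence per well over the all cells gate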
CIT2 GFP CP2: modulators of CIT2-GFP expression in yeast, confirmation, flow cytometry, second cherry pick, single plex. S. cerevisiae CIT2-GFP strain, 3 h; DMSO control wells read 100%. GFP response vs DMSO, % at 10 µM. 8% of 590 active. AID 2624, 2010. shares compounds with LAP4-GFP MLPCN;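 active means GFP response vs DMSO above about 150%, limit read from the data; inconclusive means fewer than 70 events counted for a yeast strain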;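 further: median green fluorescence per well over all gated yeast cells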
AGP1-GFP pick2: AGP1-GFP expression modulators, hit retest, confirmation, cell-based, flow cytometry, S. cerevisiae, cherry pick set 2. shares compounds with LAP4-GFP MLPCN. S. cerevisiae AGP1-GFP strain, 3 h. percent response vs DMSO, % at 10 µM. 590 tested, under 10 active;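 active means over 150 percent of DMSO response; inconclusive means yeast strain measured with under 70 events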;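 further: median GFP channel fluorescence over all cells without mother daughter split; sample median GFP divided by mean DMSO control so 100% equals DMSO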
s288c autofluor: compound autofluorescence in yeast s288c, dose response, artefact control for yeast TOR pathway GFP screen, s288c strain | shares compounds with LAP4-GFP MLPCN | S. cerevisiae s288c, 520 nm autofluorescence, flow cytometry, 3 h; hits give high values; zero means same as solvent-only cells | fluorescence change (kMESF span) at 33 µM | 610 tested, under 10 active;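 active means fluorescence span over the dose series, or activity score, above about 33, limit read from the data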
s288c autofl DR: autofluorescence of compounds in yeast s288c, dose response, artefact control for yeast TOR pathway GFP screen, primary hits, KU SAR, s288c parental | fluorescence change (span) at 33 µM | S. cerevisiae s288c parental, compound autofluorescence, flow cytometry, 3 h | AID 488829, 2010 | shares compounds with LAP4-GFP MLPCN | 110 tested, under 10 active;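 active means fluorescence change span, or the activity score built from it, above 25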
TORC1 bypass: wild-type yeast growth inhibition sparing TORC1 bypass cells, mechanism study for yeast TOR pathway GFP screen, BY4741 wild type, TORC1 bypass strain; shares compounds with LAP4-GFP MLPCN; S. cerevisiae BY4741 spot growth rating, 48-72 h; hits give low values; growth rating (0-3) at 30 µM; 120 tested, under 10 active; AID 504456, 2011;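 active means growth rating at most 1 for wild type yeast while the TORC1 bypass strain still grows fully, rated 3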
An asterisk follows results filed as active; ? = inconclusive; · = not tested or not shown.

SMILES	MEP2-GFP yeast	RPL19A TOR yeast	CIT2 TOR yeast	LAP4-GFP MLPCN	AGP1 TOR yeast	s288c autofluor	others
Cc1cc(NC(=O)CCS(=O)(=O)c2nc(-c3ccccc3)cc(C(F)(F)F)n2)no1	104	100	99	111	113	·
O=C(Cc1ccccc1)NNc1c2ccccc2nc2ccccc12	101	98	89	91	89	·
COc1cccc(CNC(=O)c2ccc3c(c2)N(C)CCS3)c1OC	759*	64	161*	258*	154*	·	LAP4-GFP pick2=99;MEP2-GFP pick2=100;RPL19A GFP CP2=99;CIT2 GFP CP2=99;AGP1-GFP pick2=97
Cc1cc(C(=O)COC(=O)c2ccc[nH]c2=O)c(C)n1-c1ccccc1F	116	55	84	138	41	2.4	LAP4-GFP pick2=155*;MEP2-GFP pick2=131;RPL19A GFP CP2=93;CIT2 GFP CP2=106;AGP1-GFP pick2=78;s288c autofl DR=1.2;TORC1 bypass=3
COc1ccc(C(=O)COC(=O)C2COc3ccccc3O2)cc1F (stereo not given)	101	106	105	106	103	·
CCN(CC)C(=O)Oc1ccc(Cl)c2cccnc12	100	101	94	111	96	·
O=C(O)CN1C(=O)C2C3C=CC(C3)C2C1=O (stereo not given)	100	101	101	101	95	·
Cc1ccccc1SCC(=O)OCC(=O)NCCNC(=O)COC(=O)CSc1ccccc1C	114	103	103	107	110	·
C#CCOCCOCCOCCNc1nc(N2CCN(C(=O)CCCCCCCCCCNC(=O)[C@H]([C@@H](C)CC)n3cc(CCCCCN)nn3)CC2)nc(N2CCN(C(=O)CCCCCCCCCCNC(=O)[C@H]([C@@H](C)CC)n3cc(CCCCN=C(N)N)nn3)CC2)n1	87	89	84	128	76	·
CNC(CC(=O)c1ccc([N+](=O)[O-])cc1)C(Cl)(Cl)Cl (stereo not given)	82	80	81	195*	86	2	LAP4-GFP pick2=180*;MEP2-GFP pick2=188*;RPL19A GFP CP2=89;CIT2 GFP CP2=144;AGP1-GFP pick2=82
O=C(O)c1nn(-c2ccccc2C(F)(F)F)cc1O	93	98	105	95	99	·
Cc1cc(N2CCN(S(=O)(=O)c3ccc(Br)cc3)CC2)n2ncnc2n1	142	50	84	85	28	·	LAP4-GFP pick2=103;MEP2-GFP pick2=108;RPL19A GFP CP2=98;CIT2 GFP CP2=103;AGP1-GFP pick2=96
CC(=O)Nc1ncnc2c1c(-c1ccc(Cl)cc1)nn2C(C)(C)C	88	64	55	146	85	-0.91	LAP4-GFP pick2=113;MEP2-GFP pick2=107;RPL19A GFP CP2=59*;CIT2 GFP CP2=68;AGP1-GFP pick2=79;s288c autofl DR=0.14;TORC1 bypass=3
CC1CCC(NC(=O)CCNS(=O)(=O)c2ccc3c(c2)CCC(=O)N3)CC1 (stereo not given)	93	98	105	98	104	·
Cc1ccc(S(=O)(=O)Nc2ccc(C(=O)OCC(=O)N(CCC#N)c3ccccc3)cc2)cc1C	109	113	104	108	111	·
Cn1c(SCc2ccccc2Cl)nc2c1c(=O)[nH]c(=O)n2C	111	104	99	93	98	·
COc1cc(/C=N/c2oc(C)c(C)c2C#N)cc(Br)c1O	98	98	97	101	96	·
CC1=C/C(=N\OS(=O)(=O)c2ccccc2)C(C)=CC1=O	107	87	87	234*	97	15
CCc1ccc2c(c1)/C(=N/N(C)C(=S)NC)C(=O)N2	106	95	90	104	101	·
S=c1[nH]nc(-c2ccco2)n1/N=C/c1ccc(Cl)cc1Cl	216*	101	102	120	99	·	LAP4-GFP pick2=102;MEP2-GFP pick2=100;RPL19A GFP CP2=99;CIT2 GFP CP2=99;AGP1-GFP pick2=94
CC(=O)c1cccc(N(C(=O)CNC(=O)c2ccco2)C(C(=O)NCC2CCCO2)c2ccccc2)c1 (stereo not given)	95	101	103	99	102	·
CNc1nc(N)c([N+](=O)[O-])c(NCC2CCCO2)n1 (stereo not given)	97	96	97	105	96	·	s288c autofl DR=0.06;TORC1 bypass=3
S=C(NCCNCc1ccccc1)NC1CCCCC1	140	52	93	91	57	·	LAP4-GFP pick2=101;MEP2-GFP pick2=100;RPL19A GFP CP2=101;CIT2 GFP CP2=101;AGP1-GFP pick2=102
COc1ccc(C(=O)NN=C2CCCC2)cc1	107	100	100	106	101	·
C#CCOCCOCCOCCNc1nc(N2CCN(C(=O)CCCCCCCCCCNC(=O)[C@H](CCCCN)n3cc(CCO)nn3)CC2)nc(N2CCN(C(=O)CCCCCCCCCCNC(=O)[C@H](CCCCN)n3cc(C[C@@H](C)CC)nn3)CC2)n1	105	76	101	161*	100	0.31	LAP4-GFP pick2=119;MEP2-GFP pick2=152*;RPL19A GFP CP2=94;CIT2 GFP CP2=111;AGP1-GFP pick2=110
Oc1cc(-c2ccncc2)cc2cccnc12	106	101	95	117	107	·
O=C(CCc1ccccc1)NNC(=S)NC(=O)c1ccccc1	121	108	97	243*	95	0.81	s288c autofl DR=0.78;TORC1 bypass=3
Cc1ccc(C(=O)COC(=O)COc2ccccc2[N+](=O)[O-])s1	101	98	97	104	99	·
O=c1[nH]c(-c2ccc(Cl)cc2)cs1	94	63	84	120	81	0.1	LAP4-GFP pick2=104;MEP2-GFP pick2=112;RPL19A GFP CP2=99;CIT2 GFP CP2=102;AGP1-GFP pick2=105
O=C1c2ccccc2C(=O)N1OS(=O)(=O)c1ccc(F)cc1	102	99	101	157*	93	1.6
